Reference: PubChem BioAssay
Calls of active or inactive are those of the source.

Experiments:
[1] = tested on: PRMT1 (protein arginine N-methyltransferase 1); experiment: small molecules binding arginine methyltransferase PRMT1 – biochemical, small-molecule microarray, 635 nm fluorescence, primary screen (AID 1088); details: higher = more signal;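 note: binding of Prmt1 protein to compounds spotted on small-molecule microarray slides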
[2] = growth effects on S. cerevisiae YJM789 – YJM789 clinical isolate, OD600, 24 h, basal, primary screen (AID 1089); details: higher = more signal, called active from +8 up or from −8 down;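 note: growth of clinical yeast isolate S. cerevisiae YJM 789 seeded 1000 cells per well; test concentration not given here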
[3] = S. pombe growth modifiers, basal conditions – strain 972, OD600, 24 h, no modulator, primary screen (AID 1090);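 note: basal condition with compound alone and no growth modifier present; test concentration not given here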; details: S. pombe 972 growth, higher = more signal, called active from +8 up or from −8 down
[4] = budding yeast growth modifiers under rapamycin – strain BY4716, OD600, 96 h, primary screen (AID 1091); note: test concentration not given here; details: S. cerevisiae BY4716 + rapamycin, higher = more signal, called active from +8 up or from −8 down
[5] = biological target: Torsin-1A-interacting protein 2 (Homo sapiens) (UniProt Q8NFQ8); experiment: small molecules binding lysate-expressed LULL1 – cell lysate, human LULL1 lysate, 635/667 nm fluorescence, primary screen (AID 1092); details: small-molecule microarray, hLULL1 lysate binding, 635 nm fluorescence; higher = more signal;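 note: probe is lysate of COS7 cells overexpressing human LULL1; score merges per-feature 667 nm fluorescence with signal-to-noise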
[6] = optical density change of DRC41 E. coli – strain DRC41, OD650, 24 h, E. coli filamentation project, primary screen (AID 1093);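 note: MC1000 strain lacking acrAB efflux and sulA so SOS filamentation is blocked; test concentration not given here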; details: E. coli DRC41 growth, higher = more signal, called active from +8 up or from −8 down
[7] = probe aLefty2 binding to arrayed compounds – biochemical, biotinylated probe, 635/667 nm fluorescence, primary screen (AID 1094); details: small-molecule microarray, higher = more signal;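 note: score merges spot fluorescence near 667 nm with spot signal-to-noise ratio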
[8] = tested on: Noggin (protein binding on small-molecule microarray); experiment: small molecules binding Noggin protein – biochemical, 635/667 nm fluorescence, primary screen (AID 1095); details: 635 nm fluorescence, higher = more signal;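 note: score merges 667 nm feature fluorescence with signal to noise over triplicate slides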
[9] = biological target: Neurogenic locus notch homolog protein 3 (Homo sapiens) (UniProt Q9UM47); experiment: small molecules binding NOTCH3 protein – biochemical, 635/667 nm fluorescence, primary screen (AID 1096); details: small-molecule microarray, 635 nm fluorescence, higher = more signal
[10] = probe aEGFR binding to arrayed compounds – biochemical, biotinylated probe, 635/667 nm fluorescence, primary screen (AID 1097); details: small-molecule microarray, higher = more signal;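 note: probe is a biotinylated anti-EGFR antibody binding compounds printed on slides; score combines fluorescence near 667 nm and signal to noise of each spot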
[11] = tested on: Plasmodium falciparum Sir2 (PF13_0152, Sir2A); experiment: Plasmodium falciparum Sir2A binding compounds – biochemical, small-molecule microarray, 635 nm fluorescence, primary screen (AID 1098); details: fluorescence 635 nm, higher = more signal;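 note: score merges spot fluorescence intensity with its signal-to-noise ratio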
[12] = probe aDKK1 binding to arrayed compounds – biochemical, biotinylated probe, 635/667 nm fluorescence, primary screen (AID 1099); details: small-molecule microarray, higher = more signal;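 note: score merges 667nm spot fluorescence with signal to noise across triplicate slides; reference of the scale not given here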
[13] = probe aCHRDL2 binding to arrayed compounds – biochemical, biotinylated probe, 635/667 nm fluorescence, primary screen (AID 1100); details: small-molecule microarray, higher = more signal
[14] = change in splice reporter luminescence, either direction, cell-based, HEK293, spliceosome inhibition project, primary screen (AID 1101); details: HEK293 splicing luciferase reporter, 24 h, higher = more signal, called active from +8 up or from −8 down;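 note: HEK293 cells carrying a splicing-competent luciferase reporter gene; test concentration not given here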
[15] = biological target: Fibroblast growth factor 10 (Homo sapiens) (UniProt O15520); experiment: compounds binding fibroblast growth factor 10 – biochemical, small-molecule microarray, 635 nm fluorescence, primary screen (AID 1102); details: FGF10 binding, fluorescence 635 nm, higher = more signal
[16] = tested on: glycogen synthase kinase-3 (GSK3A per assay name; protocol says GSK3B); experiment: compounds binding glycogen synthase kinase-3 – biochemical, small-molecule microarray, 635 nm fluorescence, GSK3A, primary screen (AID 1103); details: fluorescence 635 nm, higher = more signal; note: the record names both GSK3A and GSK3B
[17] = biological target: Epidermal growth factor receptor (Homo sapiens) (UniProt P00533); experiment: compounds binding epidermal growth factor receptor – biochemical, small-molecule microarray, 635 nm fluorescence, primary screen (AID 1104); details: EGFR binding, higher = more signal;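 note: score merges 667 nm emission intensity with spot signal to noise over triplicate slides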
[18] = biological target: Follistatin-related protein 3 (Homo sapiens) (UniProt O95633); experiment: compounds binding follistatin-related protein 3 – biochemical, small-molecule microarray, 635 nm fluorescence, primary screen (AID 1105); details: FSTL3 binding, higher = more signal;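 note: score merges emission near 667 nm and signal to noise per printed spot across three slides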
[19] = biological target: Dickkopf-related protein 1 (Homo sapiens) (UniProt O94907); experiment: small molecules binding DKK1 protein – biochemical, small-molecule microarray, 635 nm fluorescence scan, primary screen (AID 1106); details: higher = more signal;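 note: score merges emission near 667 nm with signal to noise over three replicate slides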
[20] = tested on: Inhibin beta A chain (activin A); experiment: small molecules binding activin A – biochemical, small-molecule microarray, 635 nm fluorescence scan, primary screen (AID 1107); details: INHBA, higher = more signal;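 note: mouse activin A protein probed at 4.33 µg/mL on printed slides; score merges bound-protein fluorescence near 667 nm with spot signal-to-noise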

Torsin-1A-interacting protein 2 (Homo sapiens), sequence (Q8NFQ8 whole entry, looked up): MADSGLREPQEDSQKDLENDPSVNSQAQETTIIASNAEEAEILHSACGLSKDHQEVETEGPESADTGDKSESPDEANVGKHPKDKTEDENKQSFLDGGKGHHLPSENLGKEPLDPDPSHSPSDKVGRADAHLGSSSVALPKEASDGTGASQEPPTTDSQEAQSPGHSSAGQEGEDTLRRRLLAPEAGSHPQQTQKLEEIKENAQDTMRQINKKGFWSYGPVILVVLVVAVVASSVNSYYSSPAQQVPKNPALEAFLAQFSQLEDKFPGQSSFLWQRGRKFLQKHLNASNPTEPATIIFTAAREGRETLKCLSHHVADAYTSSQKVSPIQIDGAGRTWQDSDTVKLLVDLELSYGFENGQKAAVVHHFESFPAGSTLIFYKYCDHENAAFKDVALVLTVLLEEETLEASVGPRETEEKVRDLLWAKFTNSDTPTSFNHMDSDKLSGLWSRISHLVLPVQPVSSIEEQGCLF
Follistatin-related protein 3 (Homo sapiens), sequence (O95633 whole entry, looked up): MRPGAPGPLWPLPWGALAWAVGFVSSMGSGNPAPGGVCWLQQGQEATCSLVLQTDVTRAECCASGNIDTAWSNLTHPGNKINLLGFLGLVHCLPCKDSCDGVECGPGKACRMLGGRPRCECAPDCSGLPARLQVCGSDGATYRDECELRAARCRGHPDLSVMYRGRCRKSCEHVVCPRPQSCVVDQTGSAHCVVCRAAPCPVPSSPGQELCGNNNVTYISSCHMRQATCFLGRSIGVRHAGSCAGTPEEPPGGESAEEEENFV
Neurogenic locus notch homolog protein 3 (Homo sapiens), sequence (Q9UM47 whole entry, looked up): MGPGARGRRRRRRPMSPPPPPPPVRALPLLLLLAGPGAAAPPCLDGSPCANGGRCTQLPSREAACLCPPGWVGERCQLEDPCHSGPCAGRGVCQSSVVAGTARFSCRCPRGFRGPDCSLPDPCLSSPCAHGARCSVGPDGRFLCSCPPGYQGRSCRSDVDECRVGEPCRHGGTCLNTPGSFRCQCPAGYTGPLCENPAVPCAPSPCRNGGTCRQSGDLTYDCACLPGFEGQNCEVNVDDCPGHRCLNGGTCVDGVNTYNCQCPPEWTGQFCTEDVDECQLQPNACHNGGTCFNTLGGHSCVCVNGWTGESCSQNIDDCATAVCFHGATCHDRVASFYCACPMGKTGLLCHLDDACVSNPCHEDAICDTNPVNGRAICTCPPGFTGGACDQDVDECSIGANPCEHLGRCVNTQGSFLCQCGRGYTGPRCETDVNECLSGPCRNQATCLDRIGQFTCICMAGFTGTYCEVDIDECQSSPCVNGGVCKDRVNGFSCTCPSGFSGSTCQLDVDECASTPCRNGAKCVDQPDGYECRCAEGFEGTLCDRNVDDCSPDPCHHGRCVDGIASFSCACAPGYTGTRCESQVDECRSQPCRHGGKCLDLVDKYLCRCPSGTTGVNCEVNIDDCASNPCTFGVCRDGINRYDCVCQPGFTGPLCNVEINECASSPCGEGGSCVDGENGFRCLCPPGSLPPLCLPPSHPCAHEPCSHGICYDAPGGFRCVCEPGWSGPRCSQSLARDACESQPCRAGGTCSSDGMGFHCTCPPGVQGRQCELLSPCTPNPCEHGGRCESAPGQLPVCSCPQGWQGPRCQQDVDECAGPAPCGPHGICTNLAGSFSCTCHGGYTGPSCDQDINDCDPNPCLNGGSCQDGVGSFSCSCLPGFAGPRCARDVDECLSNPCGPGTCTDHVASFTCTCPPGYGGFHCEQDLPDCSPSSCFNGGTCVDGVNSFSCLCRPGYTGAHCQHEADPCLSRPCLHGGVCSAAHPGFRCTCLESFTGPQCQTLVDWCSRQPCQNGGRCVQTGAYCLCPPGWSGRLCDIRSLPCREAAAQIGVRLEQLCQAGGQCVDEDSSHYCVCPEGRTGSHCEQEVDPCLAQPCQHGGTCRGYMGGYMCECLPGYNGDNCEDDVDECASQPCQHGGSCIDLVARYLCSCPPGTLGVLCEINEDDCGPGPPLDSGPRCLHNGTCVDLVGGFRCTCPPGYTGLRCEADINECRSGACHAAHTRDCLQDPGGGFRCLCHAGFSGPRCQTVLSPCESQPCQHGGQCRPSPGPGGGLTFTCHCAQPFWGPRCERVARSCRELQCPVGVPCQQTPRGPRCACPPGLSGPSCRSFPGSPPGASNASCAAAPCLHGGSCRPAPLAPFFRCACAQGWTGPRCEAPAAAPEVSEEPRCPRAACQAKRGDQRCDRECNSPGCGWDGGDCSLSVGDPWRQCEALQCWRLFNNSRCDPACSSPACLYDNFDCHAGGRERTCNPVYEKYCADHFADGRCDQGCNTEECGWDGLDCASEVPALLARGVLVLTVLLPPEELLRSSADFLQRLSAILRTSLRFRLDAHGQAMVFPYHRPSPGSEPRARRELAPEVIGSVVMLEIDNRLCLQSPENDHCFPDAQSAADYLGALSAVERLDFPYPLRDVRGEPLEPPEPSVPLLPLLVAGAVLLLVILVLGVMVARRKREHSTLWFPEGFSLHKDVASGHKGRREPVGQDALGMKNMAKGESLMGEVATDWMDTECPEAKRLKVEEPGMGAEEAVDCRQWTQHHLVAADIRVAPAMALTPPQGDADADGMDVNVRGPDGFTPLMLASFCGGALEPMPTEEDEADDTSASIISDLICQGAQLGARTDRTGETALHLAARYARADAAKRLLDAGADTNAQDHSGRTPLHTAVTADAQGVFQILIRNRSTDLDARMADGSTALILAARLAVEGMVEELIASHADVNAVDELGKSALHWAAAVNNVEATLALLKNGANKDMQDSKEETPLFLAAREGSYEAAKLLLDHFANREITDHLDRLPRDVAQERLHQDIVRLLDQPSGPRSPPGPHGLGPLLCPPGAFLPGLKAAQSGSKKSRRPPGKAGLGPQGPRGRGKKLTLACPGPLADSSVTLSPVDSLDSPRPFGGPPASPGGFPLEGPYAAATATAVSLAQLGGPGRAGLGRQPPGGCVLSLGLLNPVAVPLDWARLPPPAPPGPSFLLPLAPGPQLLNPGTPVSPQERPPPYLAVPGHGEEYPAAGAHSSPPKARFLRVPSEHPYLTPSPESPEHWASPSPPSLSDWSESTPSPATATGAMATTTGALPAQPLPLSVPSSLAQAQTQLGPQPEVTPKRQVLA
Epidermal growth factor receptor (Homo sapiens), sequence (P00533 whole entry, looked up): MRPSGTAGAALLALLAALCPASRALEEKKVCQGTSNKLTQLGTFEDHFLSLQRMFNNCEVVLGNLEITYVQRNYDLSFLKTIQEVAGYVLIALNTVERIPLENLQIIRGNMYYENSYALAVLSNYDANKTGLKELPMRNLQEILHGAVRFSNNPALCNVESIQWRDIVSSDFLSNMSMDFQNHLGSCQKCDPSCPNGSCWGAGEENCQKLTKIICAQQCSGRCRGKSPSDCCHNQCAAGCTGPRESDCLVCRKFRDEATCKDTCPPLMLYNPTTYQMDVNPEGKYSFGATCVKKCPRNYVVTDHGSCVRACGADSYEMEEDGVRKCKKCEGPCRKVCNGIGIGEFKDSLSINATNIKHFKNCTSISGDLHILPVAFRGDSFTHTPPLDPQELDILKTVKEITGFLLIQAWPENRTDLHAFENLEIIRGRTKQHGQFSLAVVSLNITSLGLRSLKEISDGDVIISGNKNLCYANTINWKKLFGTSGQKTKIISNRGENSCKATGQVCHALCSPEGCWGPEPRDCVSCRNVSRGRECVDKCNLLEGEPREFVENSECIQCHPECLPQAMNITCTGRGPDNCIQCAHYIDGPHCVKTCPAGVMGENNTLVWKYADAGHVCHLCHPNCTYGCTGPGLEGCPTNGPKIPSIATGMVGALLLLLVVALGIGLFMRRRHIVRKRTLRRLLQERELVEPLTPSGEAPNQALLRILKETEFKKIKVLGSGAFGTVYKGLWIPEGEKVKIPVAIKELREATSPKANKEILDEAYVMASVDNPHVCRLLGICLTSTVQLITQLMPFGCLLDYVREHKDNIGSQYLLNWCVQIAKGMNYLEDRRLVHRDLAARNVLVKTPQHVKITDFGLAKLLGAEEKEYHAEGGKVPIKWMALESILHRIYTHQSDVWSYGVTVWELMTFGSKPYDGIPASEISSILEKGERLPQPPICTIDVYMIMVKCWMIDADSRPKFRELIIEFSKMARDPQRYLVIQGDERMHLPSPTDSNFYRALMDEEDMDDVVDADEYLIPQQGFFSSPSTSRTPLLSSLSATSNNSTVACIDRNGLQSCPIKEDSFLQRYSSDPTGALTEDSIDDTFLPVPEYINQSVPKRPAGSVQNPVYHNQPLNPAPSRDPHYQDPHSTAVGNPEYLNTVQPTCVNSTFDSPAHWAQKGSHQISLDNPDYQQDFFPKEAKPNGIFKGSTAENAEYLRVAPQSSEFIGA
Fibroblast growth factor 10 (Homo sapiens), sequence (O15520 whole entry, looked up): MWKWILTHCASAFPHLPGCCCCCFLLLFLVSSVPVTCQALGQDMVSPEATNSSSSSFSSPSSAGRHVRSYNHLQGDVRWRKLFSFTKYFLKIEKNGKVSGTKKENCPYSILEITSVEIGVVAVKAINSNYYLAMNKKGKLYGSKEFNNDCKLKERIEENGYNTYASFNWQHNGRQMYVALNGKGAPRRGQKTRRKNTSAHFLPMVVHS
Dickkopf-related protein 1 (Homo sapiens), sequence (O94907 whole entry, looked up): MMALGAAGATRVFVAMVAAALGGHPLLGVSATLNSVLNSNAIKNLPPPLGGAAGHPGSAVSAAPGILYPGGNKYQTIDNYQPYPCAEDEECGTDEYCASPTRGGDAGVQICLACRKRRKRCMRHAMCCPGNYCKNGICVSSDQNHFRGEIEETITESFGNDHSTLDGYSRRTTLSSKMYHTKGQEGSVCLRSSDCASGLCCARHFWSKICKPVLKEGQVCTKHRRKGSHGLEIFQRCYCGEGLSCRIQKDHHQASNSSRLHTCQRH

Compound	composite z-score [1]	z-score [2]	z-score [3]	z-score [4]	composite z-score [5]	z-score [6]	composite z-score [7]	composite z-score [8]	composite z-score [9]	composite z-score [10]	composite z-score [11]	composite z-score [12]	composite z-score [13]	z-score [14]	composite z-score [15]	composite z-score [16]	composite z-score [17]	composite z-score [18]	composite z-score [19]	composite z-score [20]
COc1cc2c(cc1OC)CN(C(=O)[C@H]1[C@@H]3C(=O)O[C@@H](c4ccccc4)[C@@H](c4ccccc4)N3[C@@H](c3ccccc3OCCO)[C@]13C(=O)Nc1ccc(C#CCCO)cc13)CC2	1.52	2.11 (inactive)	-0.0834 (inactive)	3.66 (inactive)	1.61	-0.302 (inactive)	-0.0499	1.71	1.02	-0.0531	1.37	-0.112	-0.294	-0.826 (inactive)	0.786	1.28	0.47	0.964	0.518	0.931
O=C1NC(=O)C2C1C=CC(C(O)C=Cc1ccc([N+](=O)[O-])cc1)N2Nc1ccc(Cl)cc1Cl (stereo not given)	0.782	-0.17 (inactive)	-1.23 (inactive)	-0.103 (inactive)	2.47	-2.27 (inactive)	0.729	-0.518	1.11	0.285	0.373	1.19	1.17	-0.509 (inactive)	0.641	0.364	0.41	1.02	0.0567	1.11
Cc1c(NC(=O)/C(C#N)=C/c2cccc([N+](=O)[O-])c2)c(=O)n(-c2ccccc2)n1C	0.366	-3.18 (inactive)	-2.55 (inactive)	-2.2 (inactive)	1.92	0.0751 (inactive)	-0.26	0.21	1.07	0.006	0.141	-0.123	-0.413	-0.911 (inactive)	0.455	0.797	0.53	0.53	0.561	0.107
O=C(NCc1ccccc1)[C@@H]1c2ccccc2C(=O)N(C2Cc3ccccc3C2)[C@H]1c1ccc(CO)cc1	1.56	0.106 (inactive)	0.287 (inactive)	0.644 (inactive)	2.03	-0.874 (inactive)	0.126	0.149	1.03	0.194	0.81	0.689	1.01	-0.0178 (inactive)	0.732	0.737	-0.318	0.475	0.0698	0.344
COCCCNC(=O)[C@@H]1c2ccccc2C(=O)N(Cc2ccccc2OC)[C@H]1c1ccc(CO)cc1	-0.244	0.118 (inactive)	-0.757 (inactive)	-0.921 (inactive)	2.56	-0.0935 (inactive)	-0.157	1.68	0.876	-0.115	0.342	-0.257	0.287	-1.06 (inactive)	0.621	-0.177	0.238	0.403	0.56	0.344
NCCCCCNC(=O)[C@H]1C[C@H]2C(=O)N[C@@H](Cc3ccccc3)C(=O)N2[C@H]1c1cccc(OCCO)c1	0.788	0.693 (inactive)	-1.42 (inactive)	-0.763 (inactive)	1.6	0.631 (inactive)	0.662	-0.0079	0.478	0.0115	0.0864	1.15	0.942	-0.365 (inactive)	-0.0314	0.213	0.0441	0.6	0.4	1.34
CC(C)CNC(=O)[C@@]1(Cc2ccccc2I)c2ccccc2C(=O)N(Cc2ccccc2C(F)(F)F)[C@H]1c1ccc(CO)cc1	1.15	-0.618 (inactive)	-0.0802 (inactive)	-0.403 (inactive)	1.6	0.164 (inactive)	-0.101	-0.518	-0.771	-0.201	-0.164	0.104	0.836	0.368 (inactive)	0.122	-0.95	-1.17	-0.978	-0.822	0.598
COCCOC(=O)N1C(=O)[C@@]2(c3cc(C#CC4=CCCCC4)ccc31)[C@H](c1ccc(OCCO)cc1)N1[C@H](c3ccccc3)[C@H](c3ccccc3)OC(=O)[C@H]1[C@@H]2C(=O)N1CCc2cc(OC)c(OC)cc2C1	1.55	2.47 (inactive)	0.535 (inactive)	4.01 (inactive)	1.94	1.96 (inactive)	0.034	0.921	1.06	0.119	0.774	0.645	0.538	-0.992 (inactive)	1.09	1.3	0.707	1.39	1.13	0.942
CC(C)Cc1ccc(CN2CC[C@@H](N)C2)cc1	-1.05	-1.18 (inactive)	-21.4 (active)	-4.81 (inactive)	-1.26	-4.43 (inactive)	-0.119	-0.707	-0.462	-0.336	0.472	-0.459	-0.275	-1.75 (inactive)	-1.16	-0.727	-1.06	-0.431	-0.444	0.419
O=C1O[C@@H](c2ccccc2)[C@@H](c2ccccc2)N2[C@@H](c3ccccc3OCCO)[C@]3(C(=O)Nc4ccc(C#CC5(O)CCCCCC5)cc43)[C@@H](C(=O)N3CCN(c4ncccn4)CC3)[C@H]12	1.55	3.08 (inactive)	0.961 (inactive)	7.62 (inactive)	2.9	1.21 (inactive)	-0.122	0.662	0.821	-0.0542	0.448	-0.125	0.304	-0.562 (inactive)	0.878	1.06	0.301	0.463	0.439	-0.431
COC(=O)[C@@]1(Cc2ccc(OC)cc2)[C@H]2c3cc(C(=O)N(C)C)n(Cc4ccc(C(F)(F)F)nc4)c3C[C@H]2CN1C(=O)c1ccccc1	-1.54	0.643 (inactive)	1.7 (inactive)	0.473 (inactive)	2.17	0.379 (inactive)	0.498	0.243	-0.055	0.338	0.707	1.15	0.784	-1.59 (inactive)	0.081	-0.178	0.189	-0.015	-0.557	0.663
[N-]=[N+]=Nc1ccccc1C[C@]1(C(=O)NCc2ccccc2)N=C(c2ccc(OCCCO)cc2)O[C@H]1c1ccccc1N=[N+]=[N-]	1.52	0.422 (inactive)	1.63 (inactive)	4.87 (inactive)	2.53	0.362 (inactive)	0.292	0.358	1.04	-0.067	1.04	0.236	0.778	0.716 (inactive)	1.31	0.34	0.291	0.646	-0.245	1.11
C[C@H]1C2[C@H](Cc3ccccc3)NC(=O)[C@]23C(=O)NCC(=O)N2CCC[C@H]2C(=O)NC/C=C/CCC/C=C/C3[C@@H]2O[C@]12C (stereo not given in full)	-1.33	0.291 (inactive)	-0.0836 (inactive)	-0.0152 (inactive)	-1.02	1.51 (inactive)	-0.18	-0.627	-0.508	-0.278	0.38	-0.398	-0.269	-0.0803 (inactive)	-0.568	-1.26	-0.681	-0.618	-0.233	1.55
NCCCCCCNC(=O)[C@H]1C[C@H]2C(=O)N[C@@H](Cc3ccccc3)C(=O)N2[C@H]1c1cccc(OCCO)c1	0.753	0.106 (inactive)	0.269 (inactive)	-0.689 (inactive)	1.66	0.524 (inactive)	0.255	0.337	0.347	0.0562	0.809	0.682	0.713	-0.895 (inactive)	0.324	0.0638	0.13	0.362	-0.0608	0.101
COC(=O)[C@@]1(Cc2ccc(OC)cc2)[C@H]2c3cc(C(=O)N4CCCC4)n(CCc4ccc(O)c(O)c4)c3C[C@H]2CN1C(=O)c1ccccc1	-0.445	-0.087 (inactive)	0.208 (inactive)	0.751 (inactive)	3.62	-0.765 (inactive)	0.491	-0.17	-0.122	0.212	1.49	0.845	1.35	-0.73 (inactive)	0.0136	0.0777	-0.352	-0.269	-0.45	1.76
CCOc1ccc(N2C(=O)CSC2c2cccc([N+](=O)[O-])c2)cc1 (stereo not given)	0.971	0.493 (inactive)	0.527 (inactive)	0.712 (inactive)	1.63	1.01 (inactive)	-0.0555	0.154	0.699	-0.0697	0.891	-0.117	-0.0935	-0.105 (inactive)	0.344	0.0863	0.354	0.241	0.168	-0.0762
C=CC[C@]1(C(=O)NCc2ccccc2)N=C(c2ccc(OCCCO)cc2)O[C@H]1c1ccccc1CN=[N+]=[N-]	1.35	-0.755 (inactive)	-0.175 (inactive)	1.54 (inactive)	2.87	-0.765 (inactive)	0.0634	0.853	1.06	0.107	1.51	0.709	0.899	-0.169 (inactive)	1.19	1.24	0.171	1.39	0.607	0.835
O[C@@H](Cc1ccccc1)[C@@H](/C=C/C1CC1)NCc1cccc(Cl)c1	-0.534	-2.26 (inactive)	-19 (active)	-2.31 (inactive)	-0.44	-0.59 (inactive)	0.0558	-1.08	-0.419	-0.296	1.2	0.081	1.31	-0.944 (inactive)	-1.46	-0.638	-1.14	-0.78	-1.61	0.157
